Shown are actives, neighbours in structure and some others; about 1.4% of the full set was active somewhere.
EPAC2 ag: EPAC2 (human) agonism; EPAC2 activation, biochemical qHTS; response scale: 100% = 6.5 mM cAMP response; Potency, µM (series often up to 154 µM), usual class: activators; 360,000 tested, 0.079% active; AID 720711; further: nearly all actives have a fitted effect of over 50% in size
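Exchange assay: 100 nM EPAC2 with 250 nM Rap1B-BODIPY-GDP and 50 uM GDP. Fluorescence (ex 480/em 540 nm) read every 5 min for 30 min at room temperature. Data normalized to 6.5 mM cAMP as agonist control.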
KCNH2 3.1 block: KCNH2 3.1 (human) potassium channel inhibition; activity change, % (tested at about 1.8 µM); 340,000 tested, 0.95% active; U2OS KCNH2 3.1, thallium flux FluxOr; hits give low values;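 active means maximum activity change below -70%; inconclusive means maximum activity change from -70% to -50%; inactive means maximum activity change above -50%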;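 further: thallium influx rate constant from kinetic fluorescence after stimulation buffer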
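Kinetic fluorescence (2 min after stimulation buffer) measures Tl+ influx through KCNH2 3.1 expressed by viral transduction in U2OS cells; the rate constant is normalized against DMSO controls serving as positive and negative references.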
hERG WT inh: KCNH2 (human, wildtype) channel inhibition. Q12809. U2OS, BacMam KCNH2, thallium flux FluxOr; hits give low values. activity change, % at 1.84 µM. 340,000 tested, 0.37% active;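 active means maximum activity change below -70%; inconclusive means maximum activity change between -70% and -50%; inactive means maximum activity change above -50%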
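U2OS cells transduced with wild-type KCNH2 virus are loaded with FluxOr dye for 45 min, and thallium flux is measured in kinetic reads before and after stimulation buffer. Rate constants are normalized to DMSO controls.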
EPAC1 antag: antagonists of human EPAC1; Potency, µM (series often up to 115 µM), actives largely listed as inhibitors; AID 720709; O95398; EPAC1 GEF assay, Rap1b-BODIPY-GDP exchange fluorescence; 360,000 tested, 0.14% active; further: nearly all actives have a fitted effect of over 50% in size
EPAC2 antagonist: antagonists of human EPAC2; Q8WZA2; AID 720708; EPAC2 GEF exchange of Rap1B-BODIPY-GDP, fluorescence; Potency, µM (titrated, usually from 114 µM), hits mostly inhibitors; 360,000 tested, 0.18% active; further: nearly all actives have a fitted effect of over 45% in size
EPAC1 agonist: EPAC1 (human) agonism; O95398; EPAC1 agonist qHTS, biochemical assay; response scale: 100% = response to 6.5 mM cAMP; Potency, µM (top dose mostly 154 µM), actives largely listed as activators; 360,000 tested, 0.073% active; AID 720707; further: nearly all actives have a fitted effect of over 60% in size
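EPAC1 100 nM, Rap1B–BODIPY-GDP 250 nM, unlabeled GDP 50 uM; compound titration; 5 min RT; kinetic read ex480/em540 at 5-min intervals ×30 min; data normalized to 6.5 mM cAMP agonist control.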
Large screens that a line does not name were inactive. Unless noted, the call rests on the fitted dose curve; in most records, active means well fitted curve in the direction sought with a large enough effect; inconclusive means small, poorly fitted or top-dose-only effect, or another doubt; inactive means no such curve, though single readings can be large; an effect the other way counts as inactive or inconclusive.

CC(Cc1ccc(Cl)cc1)N1CCC(n2nccc2NC(=O)C2CCCC2)CC1 (stereo not given)	KCNH2 3.1 block -100.7
Nc1cccc(P(=O)(c2ccccc2)c2ccccc2)c1	none
O=C(CC1SC(N2CCCCC2)=NC1=O)Nc1cccc(C(=O)Nc2ncccc2O)c1 (stereo not given)	none
Cc1cccc(-c2cc3nc4c(c(N5CCOCC5)n3n2)CCCC4)c1	none
Cc1cc(NC(=O)CSCC(=O)N(C)Cc2ccc(F)cc2)no1	none
O=C1c2cccc3cccc(c23)C(=O)N1CCO	none
O=C(N/N=C/c1cc(Br)ccc1O)C(=O)Nc1ccccc1OC(F)(F)C(F)F	hERG WT inh -263
COc1ccc(O)c(-c2[nH]ncc2C(=O)c2cccc(C)c2)c1	KCNH2 3.1 block -109
COc1ccc(CNC(=O)COC(=O)c2ccc(F)c(S(=O)(=O)N3CCOCC3)c2)cc1	none
O=[N+]([O-])c1ccc(N2CCN(C(=S)NC3CCCCC3)CC2)cc1	KCNH2 3.1 block -72
CC(C)c1ccccc1NC(=O)Nc1nnc([C@H]2C[C@H](O)[C@@H](CO)O2)s1	none (no result: KCNH2 3.1 block, hERG WT inh)
Cc1ccc(CN2CCN(CCCn3cnc4c(OCc5ccccc5)ncnc43)CC2)cc1	KCNH2 3.1 block -97, hERG WT inh -127
COc1cccc(-c2nc(CS(=O)(=O)CC(=O)Nc3cc(C)ccc3C)c(C)o2)c1	none
O=C(Nc1ccc2nc(-c3ccc4nc[nH]c4c3)[nH]c2c1)c1cccs1	EPAC2 ag inconclusive, EPAC2 antagonist 50µM
O=C(NCC1CCCO1)C(=O)N/N=C/c1ccc(O)c(Cl)c1 (stereo not given)	hERG WT inh -225
C#CC[N+]1(CC#Cc2ccccc2)CCCC1	none
Cc1ccc(NC(=O)CN2CCN(C)CC2)cc1S(=O)(=O)N1CCOCC1	none
CCOc1ccc(S(=O)(=O)Nc2cc(NS(=O)(=O)c3ccc(OCC)cc3)cc(C(=O)O)c2)cc1	EPAC2 antagonist inconclusive
Cc1nc(Nc2cnc(/C=C/c3cc(C(=O)Nc4cccc(C(F)(F)F)c4)ccc3C)cn2)cc(N2CCNCC2)n1	EPAC2 ag inconclusive, EPAC2 antagonist 50µM
CCN(C[C@H]1N[C@@](CC)(C(=O)OC)[C@H]2C(=O)N(Cc3ccccc3)C(=O)[C@@H]12)S(=O)(=O)c1ccc(-c2ccccc2)cc1	none
COc1ccccc1N(C)S(=O)(=O)c1ccc(C(=O)NCC(c2ccco2)N2CCCCC2)cc1 (stereo not given)	KCNH2 3.1 block -94
COc1ccc(CN(C2CCCC2)S(=O)(=O)c2ccc(-n3cnnn3)cc2)cc1	KCNH2 3.1 block -71
O=C(c1ccc(F)cc1)N1CCC(C(=O)N2CCN(S(=O)(=O)c3cccc(Cl)c3)CC2)CC1	none
O=C(Nc1cc(Cl)ccc1Cl)c1ccco1	none
COc1ccc(CCNC(=O)CSc2nc(N)c(C#N)c(-c3cccs3)c2C#N)cc1OC	EPAC1 antag 31.6µM
CCCNC(=O)c1ccc2c(=O)c(O)c(-c3ccsc3)[nH]c2c1	EPAC2 ag 89µM (no result: KCNH2 3.1 block, hERG WT inh)
CN1CCN(S(=O)(=O)c2cccc(C(=O)N(C)C(c3ccccc3)c3ccccc3)c2)CC1	KCNH2 3.1 block -75
O=C(CCCSc1nc2ccccc2[nH]1)N1CCN(c2ccc([N+](=O)[O-])cc2)CC1	KCNH2 3.1 block -116, hERG WT inh -105
C=CCn1c(SC(C)C(=O)Nc2ccc(Cl)cn2)nnc1C1CC1 (stereo not given)	none
COc1ccc(NC(=O)c2sc3nc(C)nc(N4CCN(c5ccccn5)CC4)c3c2C)cc1Cl	KCNH2 3.1 block -114, hERG WT inh -78, EPAC1 antag inconclusive
COc1ccc(CC(O)CC2c3c(cc4c(c3OC)OCO4)CCN2C)cc1 (stereo not given)	KCNH2 3.1 block -97.0
NNC(=O)CN1C(c2cccc(Cl)c2)=Nc2ccc(Br)cc2C1c1ccccc1 (stereo not given)	none
O=C(NNc1cc(N2CCCC2)nc(N2CCCC2)n1)c1ccc([N+](=O)[O-])cc1	KCNH2 3.1 block -90.3
O=C(CN1CCC(n2nnc3cc(C(F)(F)F)ccc32)CC1)Nc1ccc2c(c1)CCC2	KCNH2 3.1 block -78
CCNC(=O)C1CCCN(C(=O)c2ccc(C#N)cc2)CC1 (stereo not given)	none (no result: KCNH2 3.1 block, hERG WT inh)

Screening data from PubChem BioAssay.
